PubChem BioAssay (NCATS)
Records with an inconclusive call do not appear. The source made the active and inactive calls. Calls follow the shape of the dose curve; as a rule, active = well fitted curve in the direction sought with a large enough effect; inconclusive = small, poorly fitted or top-dose-only effect, or another doubt; inactive = no such curve, though single readings can be large; an effect the other way counts as inactive or inconclusive.

What was measured:
[1] = qHTS for compounds that reverse cellular toxicity of Amyloid beta (A-beta) peptide in yeast: LOPAC Validation Assay (AID 720559);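 also: plate controls were DMSO for no effect and equimolar ferric chloride plus clioquinol rescue for full effect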
Method in brief: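 Yeast cells expressing toxic A-beta were combined with pinned compounds in growth medium and incubated 48 hr at 30 C. Growth was read as absorbance at 600 nm and normalized to DMSO and to an equimolar FeCl3/clioquinol positive control.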

[2] = qHTS for Activators of Parkin Expression: LOPAC Validation Assay (NLuc Reporter) (AID 720572;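 also: 0% = DMSO and 100% = positive control compound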)
Method in brief: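 Neuronal line stably carrying a FLuc/NLuc coincidence reporter under the Parkin promoter, seeded 24 h, then dosed in 7-point series for 24 h at 37 C. NLuc luminescence read after FLuc; normalized to DMSO and positive control (100%).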

[3] = qHTS for Activators of Parkin Expression: LOPAC Validation Assay (FLuc Reporter) (AID 720573;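 also: 0% = DMSO and 100% = positive control compounds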)
Method in brief: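 Neuronal cell line stably carrying FLuc/NLuc coincidence reporter under Parkin promoter; cells plated 24 h, then compounds added in 7-point dose response for 24 h at 37 C. FLuc luminescence read; normalized to DMSO and positive control (100%).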

[4] = biological target: T1, Hexokinase-4 (Homo sapiens) + Glucokinase regulatory protein (Homo sapiens) (UniProt P35557+Q14397); assay: qHTS assay for inhibitors of recombinant human GCK-GKRP interaction: Diaphorase-coupled assay (AID 743205)
T1 sequence (P35557 whole entry, looked up): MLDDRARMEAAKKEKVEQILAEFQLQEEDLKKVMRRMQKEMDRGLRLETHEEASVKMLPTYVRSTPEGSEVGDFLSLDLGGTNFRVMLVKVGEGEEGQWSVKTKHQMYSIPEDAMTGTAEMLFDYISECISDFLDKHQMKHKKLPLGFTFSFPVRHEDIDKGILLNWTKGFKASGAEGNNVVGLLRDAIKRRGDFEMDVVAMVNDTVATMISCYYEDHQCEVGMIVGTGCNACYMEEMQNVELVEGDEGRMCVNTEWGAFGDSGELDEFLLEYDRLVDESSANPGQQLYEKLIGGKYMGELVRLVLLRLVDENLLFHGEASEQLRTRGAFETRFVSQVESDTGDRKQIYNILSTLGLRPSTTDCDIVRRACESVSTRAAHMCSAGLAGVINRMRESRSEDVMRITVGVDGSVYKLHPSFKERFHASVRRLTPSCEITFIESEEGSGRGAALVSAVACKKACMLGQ
T1 sequence (Q14397 whole entry, looked up): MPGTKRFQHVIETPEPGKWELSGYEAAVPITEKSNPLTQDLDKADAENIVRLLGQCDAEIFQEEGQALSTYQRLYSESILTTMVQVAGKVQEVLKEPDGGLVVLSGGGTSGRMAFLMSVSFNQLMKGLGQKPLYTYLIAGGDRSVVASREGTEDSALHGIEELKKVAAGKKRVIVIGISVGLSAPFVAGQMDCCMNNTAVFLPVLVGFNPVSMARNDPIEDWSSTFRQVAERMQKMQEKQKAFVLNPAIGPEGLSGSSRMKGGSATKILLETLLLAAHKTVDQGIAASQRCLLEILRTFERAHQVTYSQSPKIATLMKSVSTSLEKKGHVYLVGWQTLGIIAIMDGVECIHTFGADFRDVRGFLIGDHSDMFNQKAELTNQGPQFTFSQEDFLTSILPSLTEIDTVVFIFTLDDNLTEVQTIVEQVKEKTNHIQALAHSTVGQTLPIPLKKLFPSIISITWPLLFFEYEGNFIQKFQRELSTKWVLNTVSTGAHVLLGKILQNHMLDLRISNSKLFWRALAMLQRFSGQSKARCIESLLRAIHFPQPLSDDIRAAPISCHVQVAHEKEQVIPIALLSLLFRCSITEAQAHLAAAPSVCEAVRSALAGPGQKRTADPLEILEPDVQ
Method in brief: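 GST-GCK (10 nM) with FLAG-GKRP (10 nM), 5 mM glucose and 0.4 mM ATP in pH 7.6 Hepes; compounds preincubated 20 min with substrate. G6PDH/diaphorase coupling converts resazurin to resorufin, read kinetically (ex 525/em 590 nm) for 30 min.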

[5] = biological target: T1, Hexokinase-4 (Homo sapiens) + Glucokinase regulatory protein (Homo sapiens); assay: qHTS assay for inhibitors of recombinant human GCK-GKRP interaction: ADP-Glo assay (AID 743206);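 also: plate controls were DMSO plus enzyme for no effect and no enzyme for full effect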
Method in brief: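 GST-GCK and FLAG-GKRP (15 nM each in the dispensed mix, with 2 uM S6P) react with 0.4 mM ATP and 5 mM glucose (final) in Hepes pH 7.6 for 60 min at room temperature. ADP is measured by ADP-Glo luminescence.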

[6] = biological target: T1, Hexokinase-4 (Homo sapiens) + Glucokinase regulatory protein (Homo sapiens); assay: qHTS assay for inhibitors of recombinant human GCK-GKRP interaction: HTRF assay (AID 743207);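 also: 0% = DMSO with GCK present and -100% = DMSO wells lacking GCK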
Method in brief: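 GST-GCK and FLAG-GKRP (5 nM each) were combined with 2 uM S6P in pH 7.1 Hepes/MgCl2/KCl/DTT buffer, then compound and anti-FLAG XL665/anti-GST K antibodies were added. After 60 min at room temperature, HTRF 665/615 nm emission was read.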

[7] = qHTS Assay for Identifying Gametocytocidal Compounds (AID 743244);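 also: % is scaled to controls: 0 for no effect and ±100 for the full control effect; actives lower the fluorescent signal which means gametocytes are killed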; conditions: P. falciparum 3D7 stage III-V gametocytes, alamarBlue, 72 h; max response: stronger effect = lower value
Method in brief: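 Compounds are pinned into medium, gametocytes (stage III–V, 3D7, 20,000 cells/well) added, and plates held 72 h at 37 °C in 5% CO2. AlamarBlue follows for 24 h before fluorescence reading.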

Nc1ncnc2c1c(-c1ccc(Oc3ccccc3)cc1)cn2C1CCCC1
inactive: outcome [1] | Potency [2] | Potency [3] | Potency [4] | Potency [5] | Potency [6] | max response [7] 4.42%

CCCCS(=N)(=O)CC[C@H](N)C(=O)O (stereo partly drawn)
inactive: outcome [1] | Potency [2] | Potency [3] | Potency [4] | Potency [5] | Potency [6] | max response [7] 6.27%

Nc1nc2[nH]c(=O)cnc2c(=O)[nH]1
inactive: outcome [1] | Potency [2] | Potency [3] | Potency [4] | Potency [5] | Potency [6] | max response [7] 4%

C[C@]12C=CC(=O)C=C1CC[C@@H]1C2=CC[C@]2(C)[C@@H](C(=O)CN3CCN(c4cc(N5CCCC5)nc(N5CCCC5)n4)CC3)CC[C@@H]12
inactive: outcome [1] | Potency [2] | Potency [3] | Potency [4] | Potency [5] | Potency [6]

COc1cc([C@@H]2c3cc4c(cc3[C@H](O)C3COC(=O)[C@@H]32)OCO4)cc(OC)c1OC (stereo partly drawn)
inactive: outcome [1] | Potency [2] | Potency [3] | Potency [4] | Potency [5] | Potency [6]

C[C@](Cc1ccc(O)c(O)c1)(NN)C(=O)O
inactive: outcome [1] | Potency [2] | Potency [3] | Potency [4] | Potency [5] | Potency [6]

Cc1nc2c(OCc3ccccc3)cccn2c1CC#N
inactive: outcome [1] | Potency [2] | Potency [3] | Potency [4] | Potency [5] | Potency [6] | max response [7] 18.4%

COC(=O)C1=C(C)NC(C)=C([N+](=O)[O-])C1c1ccccc1C(F)(F)F (stereo not drawn)
inactive: outcome [1] | Potency [2] | Potency [3] | Potency [4] | Potency [5] | Potency [6] | max response [7] 19.5%

O=C1NC(=O)c2cc(Nc3ccccc3)c(Nc3ccccc3)cc21
inactive: outcome [1] | Potency [2] | Potency [3] | Potency [4] | Potency [5] | Potency [6] | max response [7] 5.21%

COc1ccc(-c2cc3ncc(C)n3c(Nc3ncccc3C(N)=O)n2)cc1OC
inactive: outcome [1] | Potency [2] | Potency [3] | Potency [4] | Potency [5] | Potency [6] | max response [7] 12.4%

O=c1onc2n1-c1cc(Br)ccc1OC2
inactive: outcome [1] | Potency [2] | Potency [3] | Potency [4] | Potency [5] | Potency [6] | max response [7] 20.4%

N#Cc1cc([N+](=O)[O-])c2sc(C(N)=O)[n+]([O-])c2c1
inactive: outcome [1] | Potency [2] | Potency [3] | Potency [4] | Potency [5] | Potency [6]

C#CC(N)CCC(=O)O (stereo not drawn)
inactive: outcome [1] | Potency [2] | Potency [3] | Potency [4] | Potency [5] | Potency [6] | max response [7] 8.18%

COc1ccccc1N1CCN(CCCCN2C(=O)c3ccccc3C2=O)CC1
inactive: outcome [1] | Potency [2] | Potency [3] | Potency [4] | Potency [5] | Potency [6] | max response [7] 10.1%

CCCCCCCCCC[Si](C)(C)CCC(=O)NC(Cc1ccc(C)cc1)c1ccccc1 (stereo not drawn)
inactive: outcome [1] | Potency [2] | Potency [3] | Potency [4] | Potency [5] | Potency [6] | max response [7] 13.6%

N#C/C(=C\c1ccc(O)c(O)c1)C(=O)NCCc1ccccc1
inactive: outcome [1] | Potency [2] | Potency [3] | Potency [4] | Potency [5] | Potency [6] | max response [7] 5.86%

CCCN(CCc1ccccc1)C1CCc2c(O)cccc2C1 (stereo not drawn)
inactive: outcome [1] | Potency [2] | Potency [3] | Potency [4] | Potency [5] | Potency [6]

N[C@@H](Cc1c[nH]c2ccccc12)C(=O)O
inactive: outcome [1] | Potency [2] | Potency [3] | Potency [4] | Potency [5] | Potency [6]

CCCn1c(=O)c2[nH]c(-c3ccc(S(=O)(=O)O)cc3)nc2n(CCC)c1=O
inactive: outcome [1] | Potency [2] | Potency [3] | Potency [4] | Potency [5] | Potency [6] | max response [7] 27.3%

CCN(c1nc(N)c(C(=O)N=C(N)N)nc1Cl)C(C)C
inactive: outcome [1] | Potency [2] | Potency [3] | Potency [4] | Potency [5] | Potency [6]

Cc1ccccc1/C=C/C1=NCCN1
inactive: outcome [1] | Potency [2] | Potency [3] | Potency [4] | Potency [5] | Potency [6]

O=C1Nc2ccc(I)cc2/C1=C/c1cc(Br)c(O)c(Br)c1
inactive: outcome [1] | Potency [2] | Potency [3] | Potency [4] | Potency [5] | Potency [6] | max response [7] -8.13%

CC(C)(C)NCC(O)COc1cccc2[nH]c(=O)[nH]c12 (stereo not drawn)
inactive: outcome [1] | Potency [2] | Potency [3] | Potency [4] | Potency [5] | Potency [6] | max response [7] 25.5%

O=S(=O)(c1cccc2c(Cl)cccc12)N1CCCNCC1
inactive: outcome [1] | Potency [2] | Potency [3] | Potency [4] | Potency [5] | Potency [6]

C=CCN1CCc2c(cc(O)c(O)c2Cl)C(c2ccccc2)C1 (stereo not drawn)
inactive: outcome [1] | Potency [2] | Potency [3] | Potency [4] | Potency [5]

CC(=O)[C@H]1CCC2C3CC=C4C[C@@H](OS(=O)(=O)O)CC[C@]4(C)C3CC[C@@]21C (stereo partly drawn)
inactive: outcome [1] | Potency [2] | Potency [3] | Potency [4] | Potency [5] | Potency [6] | max response [7] 21.2%

Nc1nc2c(cnn2CCc2ccccc2)c2nc(-c3ccco3)nn12
inactive: outcome [1] | Potency [2] | Potency [4] | Potency [5] | Potency [6] | max response [7] -5.77%

NCC(O)C1CCCCCCC1 (stereo not drawn)
inactive: outcome [1] | Potency [2] | Potency [4] | Potency [6] | max response [7] 18.9%

O=C(O)CCC/C=C\C[C@@H]1[C@@H](/C=C/[C@H](O)C2Cc3ccccc3C2)[C@@H](F)C[C@@H]1O
inactive: outcome [1] | Potency [4] | Potency [5] | Potency [6] | max response [7] -7.09%

COC(=O)C(C)(N)Cc1ccc(O)cc1 (stereo not drawn)
inactive: outcome [1] | Potency [2] | Potency [3] | Potency [4] | Potency [6] | max response [7] 7.17%
